HCV inhibitor – qHTS Assay for Inhibitors of Hepatitis C Virus (HCV); Huh7.5.1 HCVcc-Cre infection, luciferase reporter, 44 h; Potency, µM (highest dose often 41.8 µM), for inactives: top-dose activity change, negative = inhibition, actives largely listed as inhibitors; 340,000 tested, 3.4% active; AID 651820, 2012; also: potency is read from the fitted curve at half-maximal effect
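Seed cells (1,000/well) for 4 h; treat with compound and infect with HCVcc-Cre, moi about 0.5. Incubate 44 h, then detect luciferase activity.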
FMDV antiviral – High Throughput Screening for Foot and Mouth Disease Virus Antivirals | FMDV antiviral cell-based qHTS | Potency, µM (highest dose often 57.9 µM), inactives show at the highest dose activity change, negative = inhibition, most hits filed as inhibitors | 410,000 tested, 1.2% active; calls by dose curve; tested in HEK293T cells; also: read-out not given here; potency is read from the fitted curve at half-maximal effect; nearly all actives have a fitted effect of over 45% in size
HCMV antiviral – qHTS Assay for inhibitors of the human cytomegalovirus (HCMV) | AID 1259415, 2018 | HFF cells, HCMV-luciferase reporter, 72 h; stronger effect = lower value | 410,000 tested, 4.5% active | activity change, negative = inhibition, % at 57.5 µM; in the data active = activity change below about -60%; inconclusive = no clear call, values can overlap the other calls; inactive = above about -39%
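HFF cells seeded 16 h at 37C, treated with compounds, infected with luciferase-reporter HCMV at MOI 1 PFU/cell; luciferase read at 72 h post infection, normalized to buffer-only and Salinomycin controls.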
FBPA Giardia inh – qHTS Assay for Inhibitors of Fructose-1,6-bisphosphate Aldolase from Giardia Lamblia; purified Giardia FBPA; AID 2451, 2010; Potency, µM (highest dose often 59.6 µM), inactives show at the highest dose activity, negative = inhibition, actives largely listed as inhibitors; A8B2U2; 290,000 tested, 0.71% active; also: potency is read from the fitted curve at half-maximal effect; nearly all actives have a fitted effect of over 55% in size
Target sequence (A8B2U2 whole entry, looked up): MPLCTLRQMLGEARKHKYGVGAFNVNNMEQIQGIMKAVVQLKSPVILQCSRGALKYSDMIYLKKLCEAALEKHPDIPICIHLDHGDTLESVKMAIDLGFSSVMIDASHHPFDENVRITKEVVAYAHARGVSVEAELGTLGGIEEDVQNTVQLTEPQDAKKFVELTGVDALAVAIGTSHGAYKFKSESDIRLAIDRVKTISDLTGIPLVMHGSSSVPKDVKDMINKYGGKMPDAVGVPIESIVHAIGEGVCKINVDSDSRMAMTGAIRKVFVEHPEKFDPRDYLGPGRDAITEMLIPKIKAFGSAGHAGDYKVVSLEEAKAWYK
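40 nM FBPA preincubated 10 min at RT with compound (up to 57.5 uM final), then substrate plus GAPDH/TPI/NAD/arsenate coupling and diaphorase/resazurin added. Fluorescence read after 20 min at RT, 525/598 nm.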
VACV mCherry inh – qHTS for Stage-Specific Inhibitors of Vaccinia Orthopoxvirus: mCherry Reporter Primary qHTS; 310,000 tested, 0.63% active; Potency, µM (top dose mostly 36.5 µM), inactives show top-dose activity change, negative = inhibition, most hits filed as inhibitors; Vaccinia virus mCherry reporter infection, fluorescence; calls by dose curve; tested in A549 cells; also: potency is read from the fitted curve at half-maximal effect; nearly all actives have a fitted effect of over 35% in size
Vaccinia Venus – qHTS for Stage-Specific Inhibitors of Vaccinia Orthopoxvirus: Venus Reporter Primary qHTS; Vaccinia virus Venus reporter expression, fluorescence; Potency, µM (highest dose often 36.5 µM), for the others: at the top dose activity change, negative = inhibition, usual class: inhibitors; 330,000 tested, 0.46% active; AID 720580, 2013; calls by dose curve; tested in A549 cells; also: potency is read from the fitted curve at half-maximal effect; nearly all actives have a fitted effect of over 30% in size
The depositor's hits bear a star; i = inactive; ? = inconclusive; . = not tested or not shown; [ ] = dose if it differs, or a comment. The list is not random: actives were taken first. Their share in the collection is about 7.5%. Unless noted, calls follow the shape of the dose curve; as a rule, active = well fitted curve in the direction sought with a large enough effect; inconclusive = small, poorly fitted or top-dose-only effect, or another doubt; inactive = no such curve, though single readings can be large; an effect the other way counts as inactive or inconclusive. % is scaled to controls: 0 for no effect and ±100 for the full control effect.

SMILES	HCV inhibitor	FMDV antiviral	HCMV antiviral	FBPA Giardia inh	VACV mCherry inh	Vaccinia Venus
O=C(CN(c1cccc(C(F)(F)F)c1)S(=O)(=O)c1ccc(Cl)c([N+](=O)[O-])c1)NCc1ccccc1Cl	?	39.8µM*	45.2	-4.7%	-12.9%	-4.4%
CC1(C)Cc2c(sc(NC(=O)c3ccc4ncsc4c3)c2C(N)=O)C(C)(C)N1	?	6.4%	85.3	9.0%	?	?
COC(=O)Nc1ccc(S(=O)(=O)N2CCCCC2)cc1	13.8%	-20.1%	-9.8	-0.6%	.	.
CCCn1c2ccccc2c2cnn(CC(=O)NCCCN3CCCC(C)C3)c(=O)c21 (centres undefined)	?	-7.0%	-65.5*	.	i	-22.0%
Nc1ccc2oc(-c3ccccc3Cl)cc(=O)c2c1O	?	64.6%	-7.7	2.3%[89.2 µM]	0.794µM*	0.891µM*
O=C(NCc1ccccc1Cl)C1CCN(c2cnccn2)CC1	-2.2%	-9.9%	-3.3	0.6%	.	.
CCCC1(C(=O)OC)C=C2C(=C(C)C(=O)C2C)CN1 (centres undefined)	.	.	.	-28.1%	.	.
Cc1c2c(c(O)c3c(O)cccc13)C(=O)O[C@H]2C1C(N(C)C)C(O)=C(C(N)=O)C(=O)[C@H]1O (some centres undefined)	.	.	.	9.98µM*	.	.
CCN(C(=O)c1ccco1)c1nc(-c2ccc(OC)cc2)cs1	22.4µM*	58.1%	91.7	4.2%	.	.
CC1(C)OC(=O)C2=C(C[C@@H](C3CCCCC3)O[C@@H]2c2ccc(F)cc2)O1	.	-24.4%	-9.9	.	-13.5%	4.5%
CN(c1ccc(C(=O)Nc2cccnc2)cc1)S(=O)(=O)c1ccccc1	?	?	-70.8*	-6.7%	-9.8%	-8.7%
CC(C)CCn1cnc2c(sc3nc4c(cc32)CSC(C)(C)C4)c1=O	24.6%	-2.6%	-74.4*	-1.6%	i	-12.3%
CCOC(=O)C1(CCCc2ccccc2)CCN(C(=O)c2ccoc2)CC1	-24.0%	-28.9%	-33.3	2.1%	-11.8%	-3.0%
COC(=O)C12OCC34C(CC5C(C)=C(O)C(=O)CC5(C)C3C(O)C1O)OC(=O)C(OC(=O)C=C(C)C)C24 (centres undefined)	.	-41.9%	-98.6*	.	31.6µM*	?
COc1ccc(C2C(=O)N(C3CCCCC3)CC(=O)N2CCc2ccc(C)cc2)cc1OC (centres undefined)	.	-14.1%	5.5	.	-2.9%	9.2%
Cc1ccccc1C(=O)N1Cc2cnnn2-c2ccccc2C1C#N (centres undefined)	-14.1%[8.37 µM]	-14.0%	-21.6	.	-4.5%	-3.8%
Cc1cc(N/N=C/c2cccc(Cl)c2)nc(-n2nc(C)cc2C)n1	17.8µM*	-8.6%	-86.8*	10.1%	?	?
C[C@H]1CN([C@@H](C)CO)C(=O)CCCn2nncc2CO[C@@H]1CN(C)S(=O)(=O)c1cccs1	.	.	-8.6	.	.	.
CCc1nccn1CCC(=O)N1CCCC(N2CCN(c3ccccc3C)CC2)C1 (centres undefined)	?	-10.1%	-87.4*	-13.1%	-4.2%	-16.7%
C(=C\c1cccs1)/c1ccccn1	.	.	.	.	-2.9%	?
COC(=O)c1c(NC(=O)C2COc3ccccc3O2)sc2c1CCN(C(C)=O)C2 (centres undefined)	?	35.5µM*	12.4	1.1%	?	?
O=C(O)c1ccc(N/N=C/c2ccc(OC(=O)c3cccc(Cl)c3)cc2)cc1	6.0%	20µM*	-64.1*	-15.2%	?	-0.4%
COc1ccc2c(c1)N(C)/C(=C/c1cccc[n+]1C)S2	3.55µM*	?	-99.3*	6.1%	.	.
N=c1c2c(n(Cc3ccc(Cl)cc3Cl)c3c1CCC3)CCCC2	10µM*	-1.0%	.	-2.1%	.	?
COc1ccc(NC(=O)c2ccc(CN3CCN(c4ccccc4)CC3)cc2)cc1	-16.0%	?	-33.7	-4.9%	.	-21.0%
SMILES	HCV inhibitor	FMDV antiviral	HCMV antiviral	FBPA Giardia inh	VACV mCherry inh	Vaccinia Venus
COc1ccc(OC)c(S(=O)(=O)CC(O)CS(=O)(=O)c2ccccc2)c1 (centres undefined)	8.4%	-9.7%	-3.7	.	.	.
CC(=O)Nc1ccc(S(=O)(=O)N2CCN(c3cc4c(cc3[N+](=O)[O-])n(C)c(=O)n4C)CC2)cc1	.	?	-28.1	-0.8%	-26.5%	-19.5%
CN1/C(=C/c2cc[n+](C)c3ccccc23)C=Cc2ccccc21	?	14.1µM*	.	?	?	?
CN(C(=O)COC(=O)CNC(=O)c1cccs1)c1c(N)n(Cc2ccccc2)c(=O)[nH]c1=O	6.8%	-2.7%	-5.6	.	.	.
Cc1cccc(NC(=S)N/N=C/c2ccc([N+](=O)[O-])s2)c1	8.91µM*	-11.8%	-92.5*	-5.6%	11.2µM*	22.4µM*
CCOc1ccc(-c2nc(CSCC(=O)NCc3ccc(C)cc3)c(C)o2)cc1	.	-4.5%	-68.6*	.	-15.2%[7.34 µM]	-14.5%[7.34 µM]
Cc1ccc(NC(=O)CSCC(=O)N2c3ccccc3CCc3ccccc32)cc1	4.2%	.	-16.4	0.4%	-4.9%	-17.6%
COc1ccc(CNC(C)C23CC4CC(CC(C4)C2)C3)c(OC)c1OC (centres undefined)	?	-21.4%	-61.0*	2.0%	-25.3%	-27.9%
CC(=O)Nc1ccc(NC(=O)c2cnc(N3CCN(Cc4cccc(C(F)(F)F)c4)C3=O)o2)cc1	.	.	-8.5	.	.	.
COc1ccc2c(C#N)c3ccccn3c2c1	3.16µM*	19.8%	?	?	-9.3%	-13.9%
COc1cccc(CCNc2ncnc3sc(C(=O)N4CCOCC4)c(C)c23)c1	.	-7.5%	.	.	i	-15.1%
Cc1cccc(CN2CCC(C(=O)Nc3cccc(-c4cscn4)c3)CC2)n1	-0.8%	?	?	.	.	.
COCCCNC(=O)c1cc(Sc2ccc(F)cc2)nc2ccccc12	?	-21.3%	-60.9*	10.3%	-20.6%	-15.0%
O=C(Nc1ccccn1)c1ccc(Br)c(S(=O)(=O)N2CCCCC2)c1	18.8%	?	3.5	1.0%	-12.3%	-0.6%
Cc1ccc(O)c(NC(=O)c2ccc(Br)c(S(=O)(=O)N3CCCCC3)c2)c1	.	0.0%	-73.2*	.	-29.5%	?
Cc1ccc(C(=O)Nc2cnc3ccccc3c2)cc1	-14.1%	3.55µM*	-81.3*	-5.4%	-27.2%	-24.7%
COc1ccc(Nc2nccc3c2cc(-c2ccccc2OC)n3C)cc1OC	.	.	-90.3*	.	.	.
O=S(=O)(CCSc1ccc(C(F)(F)F)cn1)c1ccccc1	-3.1%	14.2%	-60.3*	-2.7%	.	.

Screening data: PubChem BioAssay, National Center for Advancing Translational Sciences (NCATS)
